IMPase Li cell: membrane-permeable IMPase blocker, potentiated with lithium. CHO-M1 cells, IP1 TR-FRET (IP-One), carbachol + lithium. Potency, µM (top dose mostly 59.4 µM), usual class: inhibitors. actives 0.35% (n = 210,000). AID 1457;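 note: IP1 builds up when IMPase is blocked and the TR-FRET signal falls; nearly all actives have a fitted effect of over 50% in size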
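IP1 accumulation measured by competitive TR-FRET in lysed CHO-M1 cells after 30 min compound exposure at 37C, with a small lithium addition to potentiate weak responses. Hill-equation AC50 from ratio and donor-channel data.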
ALDH1A1 block: ALDH1A1 (human) enzyme inhibition. P00352. Potency, µM (top dose mostly 75.3 µM), actives largely listed as inhibitors. Purified ALDH1A1, NADH fluorescence, propionaldehyde substrate. actives 7.3% (n = 220,000); active = well fitted inhibition curve with a large enough effect, not every such curve was filed as active; inconclusive = small, poorly fitted or top-dose-only effect, or another doubt; inactive = no such curve, though single readings can be large or run the other way
Target sequence (P00352 whole entry, looked up): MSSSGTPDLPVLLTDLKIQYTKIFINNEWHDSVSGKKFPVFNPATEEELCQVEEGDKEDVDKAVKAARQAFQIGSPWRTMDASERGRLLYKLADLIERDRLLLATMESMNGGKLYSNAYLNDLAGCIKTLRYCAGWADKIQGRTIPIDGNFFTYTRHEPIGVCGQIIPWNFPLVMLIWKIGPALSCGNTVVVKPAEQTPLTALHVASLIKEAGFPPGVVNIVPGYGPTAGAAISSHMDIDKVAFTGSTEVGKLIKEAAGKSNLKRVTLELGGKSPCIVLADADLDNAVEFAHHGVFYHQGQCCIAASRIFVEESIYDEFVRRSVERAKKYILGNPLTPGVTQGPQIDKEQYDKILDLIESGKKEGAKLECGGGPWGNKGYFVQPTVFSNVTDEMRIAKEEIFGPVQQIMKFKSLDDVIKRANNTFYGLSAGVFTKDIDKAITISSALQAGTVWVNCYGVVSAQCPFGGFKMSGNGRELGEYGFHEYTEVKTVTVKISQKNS
HTT aggregate: mutant huntingtin aggregation inhibition | PC12 HttQ103-GFP aggregates, Acumen cytometry, 40 h | Potency, µM (top dose mostly 46.1 µM), actives largely listed as inhibitors | actives 1.1% (n = 220,000); note: nearly all actives have a fitted effect of over 60% in size
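Aggregates are detected as GFP objects 1–25 µm with signal 6 STDEV over background in lysates of induced PC12 cells. These carry Huntingtin exon 1 with 103 glutamines fused to GFP under an ecdysone promoter; compounds titrated.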
HPGD inh: HPGD (human) dehydrogenase inhibition | purified HPGD, NADH fluorescence kinetic, PGE2 substrate | Potency, µM, hits mostly inhibitors | actives 4.3% (n = 150,000) | AID 894; active = well fitted inhibition curve with a large enough effect, not every such curve was filed as active; inconclusive = small, poorly fitted or top-dose-only effect, or another doubt; inactive = no such curve, though single readings can be large or run the other way
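20 nM HPGD preincubated 15 min at room temperature with compound in 50 mM Tris-HCl pH 8, 0.01% Tween 20. Started with 1 mM NAD+ and 30 uM prostaglandin E2; NADH fluorescence (360/450 nm) read 5 times over 30-s intervals, last minus first.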
HTT ATP protect: cytoprotection in Huntington HTT-Q103 PC12 cell model. PC12 HTT-Q103 induced, cytoprotection, ATP luminescence, 40 h. Potency, µM (top dose mostly 56.4 µM), hits mostly activators. actives 0.14% (n = 230,000); note: nearly all actives have a fitted effect of over 45% in size
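Compounds were screened for protection of PC12 cells against cell death after tebufenozide induction (100 nM final) of mutant Huntingtin exon 1 (Q103) fused to GFP.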
IMPase inh: cell-permeable inhibitors of inositol monophosphatase (IMPase); P97697; CHO-M1 cells, IP1 accumulation, HTRF TR-FRET ratio; inhibition (IP1 accumulation), % at 46.1 µM; 120,000 tested, under 10 active; active = well fitted curve in the direction sought with a large enough effect in the signal ratio, not every such curve was filed as active; inconclusive = small, poorly fitted or top-dose-only effect, or a change in a side signal; inactive = no such curve, though single readings can be large or run the other way; the % refers to the signal ratio;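 note: cells stimulated with carbachol in lithium chloride buffer; higher means more IMPase inhibition seen as more IP1 and lower FRET ratio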
Target sequence (P97697 whole entry, looked up): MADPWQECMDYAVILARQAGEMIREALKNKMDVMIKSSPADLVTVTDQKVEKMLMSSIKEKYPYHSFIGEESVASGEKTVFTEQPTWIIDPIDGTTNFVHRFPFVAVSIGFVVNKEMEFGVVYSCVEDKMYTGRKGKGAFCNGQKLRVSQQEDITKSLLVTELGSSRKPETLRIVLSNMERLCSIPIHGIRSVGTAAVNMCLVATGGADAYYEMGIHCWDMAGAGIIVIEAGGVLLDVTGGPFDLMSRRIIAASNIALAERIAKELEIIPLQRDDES
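In this qHTS, compounds (final up to 46 uM) act on CHO-M1 cells that are then activated through the M1 receptor with carbachol, in pH 7.4 buffer containing 50 mM LiCl, for 30 min. IP1 accumulation is quantified by the IP-One immunoassay.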
Hits are given with their value; - = inactive; ? = inconclusive; . = not tested or not shown; [ ] = remark or other dose. This is a sample that favours compounds with a hit; in the whole collection about 9.4% have one here. Unless noted, calls come from the whole dose curve; as a rule, active = well fitted curve in the direction sought with a large enough effect; inconclusive = small, poorly fitted or top-dose-only effect, or another doubt; inactive = no such curve, though single readings can be large; an effect the other way counts as inactive or inconclusive.

SMILES	IMPase Li cell	ALDH1A1 block	HTT aggregate	HPGD inh	HTT ATP protect	IMPase inh
Cc1cc(C)c(OCCCCN(C)C)c(Br)c1	-	22.4µM	-[9.22 µM]	.	-	.
O=C(N/N=C/c1c[nH]c2ccccc12)C1COc2ccccc2O1 (stereo not drawn)	-	?	-	-	-[10 µM]	-
CCCCNc1nc(SC)nc2nc[nH]c12	-	-[13.5 µM]	.	-	-[10 µM]	.
CC1CC(=O)NN=C1c1ccc(N(C)C)c([N+](=O)[O-])c1 (stereo not drawn)	-	?	-	-	-[10 µM]	-
CC1=C(C(=O)OC(C)C)C(/C=C/c2ccccc2)NC(=O)N1 (stereo not drawn)	-	-	-	-	-	-
CCCCSc1nc(N)c(C#N)c(-c2cccs2)c1C#N	-	?	35.5µM	?	-	-
O=C(NCc1ccco1)c1cc(NS(=O)(=O)c2cccc([N+](=O)[O-])c2)ccc1O	-	11µM	-	.	-	.
CCC(Sc1ccc(C(=O)O)cc1)C(=O)O (stereo not drawn)	-	-	?	-	-[0.074 µM]	?
O=C(Nc1ccccc1)c1cc2ccccc2c(=O)s1	-	-	11µM	-	.	.
COc1ccc(OC)c(/C(C)=N/Nc2ccc(C(=O)O)cc2)c1	-	-	-[9.22 µM]	.	-[10 µM]	.
N[C@@H](Cc1c[nH]c2ccc([N+](=O)[O-])cc12)C(=O)O	-	-[13.5 µM]	.	-	-[10 µM]	.
Cc1ccc(S(=O)(=O)c2c(C(=O)c3ccccc3)cnc3cc4c(cc23)OCCO4)cc1	.	?	?	.	-[10 µM]	-
O=C(Nc1c(C(=O)Nc2cccc(F)c2)oc2ccccc12)c1ccc2c(c1)OCO2	14.1µM	?	-	?	-	-
COc1ccccc1NC(=O)CC1Nc2ccccc2NC1=O (stereo not drawn)	-	28.2µM	-	?	-[0.074 µM]	-
O=C(CSc1ncc(-c2ccccc2)[nH]1)Nc1cccc(C(F)(F)F)c1	.	.	.	.	.	-
CCOc1ccc(S(=O)(=O)N(CC(=O)N/N=C/c2ccc(-c3ccc([N+](=O)[O-])cc3)o2)c2ccccc2)cc1	-	25µM	-	-	-	-
CCN(CC)c1ccc(C=C2C(=O)OC(C)(C(C)(C)C)OC2=O)cc1 (stereo not drawn)	-	-	-	-	-	-
O=C(c1cc2nc(-c3cccs3)cc(C(F)(F)F)n2n1)N1CCCc2ccccc21	-	-	-	14µM	-	-
COc1cc(NC(=S)N2CCN(CCO)CC2)c(OC)cc1Cl	-	-	-	.	-	.
COc1ccc(CCNC(=O)CN(c2cc(C(F)(F)F)ccc2Cl)S(C)(=O)=O)cc1	.	.	.	.	.	-
CCC(Oc1ccccc1)C(=O)Nc1ccccn1 (stereo not drawn)	-	2.8µM	-	-	-	-
O=C(NCC1CCCO1)NC1CCCCC1 (stereo not drawn)	-	-	?	28.2µM	-[10 µM]	?
O=C(CSc1nc(O)cc(=O)[nH]1)N1CCCc2ccccc21	-	22.4µM	-	17.8µM	-	-
COc1cccc(C2c3c(oc4cc(C)c(C)cc4c3=O)C(=O)N2CCCN(C)C)c1 (stereo not drawn)	-	28µM	-	-	-	-
CC(C)Oc1ccc(C2C(C(=O)c3ccco3)=C(O)C(=O)N2Cc2cccnc2)cc1 (stereo not drawn)	?	-	-	-	-[0.074 µM]	?
SMILES	IMPase Li cell	ALDH1A1 block	HTT aggregate	HPGD inh	HTT ATP protect	IMPase inh
CCCn1c(=S)[nH]c2cc(C(=O)NCC3CCCO3)ccc2c1=O (stereo not drawn)	-	-	-	-	-	-
O=C(CSc1nnc2scc(-c3ccccc3)n12)N1CCN(Cc2ccccc2)CC1	-	-	-	-	-[10 µM]	-
O=C(Nc1ccc(Cl)cc1)Nc1nnc(-c2ccncc2)s1	-	-	?	-	-[10 µM]	.
COCCOC(=O)c1ccccc1C(=O)OCCOC	-	-	.	-	-	.
C=CCC(C)(NCc1ccccc1)C(=O)OCC (stereo not drawn)	-	-	.	-	-	.
COc1ccc2cc(C(=O)CCC(=O)O)ccc2c1	-	?	.	?	-[10 µM]	.
CN(C)c1ccc(C(=O)OCC(=O)NCCC2=CCCCC2)cc1	-	35µM	-	.	-	.
COc1cc(C(=S)N2CCN(c3cccc(Cl)c3)CC2)ccc1O	-	3.55µM	-[9.22 µM]	.	-[10 µM]	.
O=C(Nc1nccs1)C1(S(=O)(=O)c2ccc(Cl)cc2)CC1	.	11µM	?	.	-	-
O=C(CSc1nc(-c2ccccc2)cs1)NCc1ccco1	-	25µM	-	28µM	-[10 µM]	-
C=N[C@H](C(=O)N[C@@H]1C(=O)N2[C@@H]1SC(C)(C)[C@@H]2C(=O)O)c1ccccc1	-	-	.	?	-	-
CCCc1[nH][nH]c(=O)c1C(c1ccc(Br)cc1)C(C#N)C#N (stereo not drawn)	-	?	-	20µM	-[10 µM]	-
COc1cc(OC)c(OC)cc1NC(=O)CC1COc2ccccc2O1 (stereo not drawn)	-	3.5µM	-	-	-[10 µM]	-
O=C(CC1CS(=O)(=O)CC1CC(=O)Oc1ccccc1F)Oc1ccccc1F (stereo not drawn)	-	7.1µM	-	-	.	.
CSc1ccc(S(=O)(=O)NCCSC(C)(C)C)cc1	-	7.9µM	-	-	-[10 µM]	-
O=C(CCl)Nc1cccc(Oc2ccccc2)c1	-	0.282µM	?	.	-	.
CSc1nnc(-c2ccccc2N=Cc2c(C)[nH]n(-c3ccc4ccccc4c3)c2=O)c(=O)[nH]1	-	?	-	17.8µM	-	-
COc1ccccc1CNc1ccc(N2CCCCC2)cc1	-	?	?	-	-[10 µM]	-
COc1ccc(Oc2ncc3nc(C)c(=O)n(CCC#N)c3n2)cc1	-	?	.	-	-	.
Cc1cc(C=C2C(=O)c3ccccc3C2=O)c(C)n1-c1ccc(Cl)cc1	-	2.2µM	-	-	-[10 µM]	-
O=c1/c(=C\c2cc([N+](=O)[O-])cc([N+](=O)[O-])c2O)sc2nc3ccccc3n12	-	7.9µM	-	.	-	.
CC1CCCN(c2ccc(C(=O)Nc3ccc4c(c3)OCO4)cc2[N+](=O)[O-])C1 (stereo not drawn)	-	?	-	-	.	.
CC(C)C(C)(C#N)NC(=O)CSc1nc2scc(-c3ccco3)c2c(=O)n1-c1ccccc1 (stereo not drawn)	-	11µM	?	-	-	-
CC1(OC(=O)C2CCCC2)C(=O)C=C2C=C(c3ccsc3)N(c3ccc(CO)cc3)C=C2C1=O (stereo not drawn)	-	-[13.5 µM]	.	-	-[10 µM]	.
Cc1ccc(Nc2nnc(-c3ccc(C)c(S(=O)(=O)N4CCOCC4)c3)c3ccccc23)cc1	.	.	.	.	.	-
SMILES	IMPase Li cell	ALDH1A1 block	HTT aggregate	HPGD inh	HTT ATP protect	IMPase inh
CC(C)c1ccc(NC(=O)C(C)N(c2ccccc2)S(C)(=O)=O)cc1 (stereo not drawn)	.	.	.	.	.	-
COc1ccc(C(=O)N2CCC3(CCCN(C(=O)Nc4cccc(C#N)c4)C3)CC2)cc1	-	?	.	-	-	.
O=C(Nc1cccc(-c2nc3cccnc3s2)c1)C1c2ccccc2Oc2ccccc21	?	?	-	?	.	.
COc1cc(C(=S)N2CCCC2)cc(OC)c1OS(=O)(=O)c1ccc(NC(C)=O)cc1	-	?	-	22.4µM	-[10 µM]	.
CCn1c(-c2ccc(C)cc2)n[nH]c1=S	-	-	-	-	-	-
CCc1ccc(N/C(SC)=C(/C#N)C(N)=O)cc1	-	-	.	-	-	-
O=C(NC1CCCC1)C(c1ccncc1)N(C(=O)c1csnn1)C1CCCC1 (stereo not drawn)	-	13µM	-[9.22 µM]	.	-[10 µM]	.
CCOc1ccccc1NC(=S)N1CCN(c2nc(-c3ccc(F)cc3)cs2)CC1	-	-	.	.	.	.
Cc1cccc(CSc2ncnc3ccccc23)c1	-	-	-	.	-	.
CCOc1ccc(-n2c(-c3ccc(Br)cc3)c[n+]3c2CCCCC3)cc1	-	-	?	.	-	.
